The structures appear in SMILES notation. For some of these results: Entries with a potency or affinity are not part of this list.

The values below come from ChEMBL document CHEMBL3988442, “University of Dundee, Small-Polar-MMV Screening Library” (2021).

What all share (parameters): scale not given: direction of the effect not stated beside the values
Assay [1] deals with Protein translocase subunit SecA (Escherichia coli (strain K12)) (UniProt P10408). Put plainly: Assay to Identify E. coli SecA ATPase Inhibitors. It is filed as functional. The conditions noted are these: 30 µM.
Assay [2] has as its target T1, Ubiquitin-activating enzyme e1, putative (Leishmania donovani (strain BPK282A1)) (UniProt E9BSI1).
T1 sequence (whole entry): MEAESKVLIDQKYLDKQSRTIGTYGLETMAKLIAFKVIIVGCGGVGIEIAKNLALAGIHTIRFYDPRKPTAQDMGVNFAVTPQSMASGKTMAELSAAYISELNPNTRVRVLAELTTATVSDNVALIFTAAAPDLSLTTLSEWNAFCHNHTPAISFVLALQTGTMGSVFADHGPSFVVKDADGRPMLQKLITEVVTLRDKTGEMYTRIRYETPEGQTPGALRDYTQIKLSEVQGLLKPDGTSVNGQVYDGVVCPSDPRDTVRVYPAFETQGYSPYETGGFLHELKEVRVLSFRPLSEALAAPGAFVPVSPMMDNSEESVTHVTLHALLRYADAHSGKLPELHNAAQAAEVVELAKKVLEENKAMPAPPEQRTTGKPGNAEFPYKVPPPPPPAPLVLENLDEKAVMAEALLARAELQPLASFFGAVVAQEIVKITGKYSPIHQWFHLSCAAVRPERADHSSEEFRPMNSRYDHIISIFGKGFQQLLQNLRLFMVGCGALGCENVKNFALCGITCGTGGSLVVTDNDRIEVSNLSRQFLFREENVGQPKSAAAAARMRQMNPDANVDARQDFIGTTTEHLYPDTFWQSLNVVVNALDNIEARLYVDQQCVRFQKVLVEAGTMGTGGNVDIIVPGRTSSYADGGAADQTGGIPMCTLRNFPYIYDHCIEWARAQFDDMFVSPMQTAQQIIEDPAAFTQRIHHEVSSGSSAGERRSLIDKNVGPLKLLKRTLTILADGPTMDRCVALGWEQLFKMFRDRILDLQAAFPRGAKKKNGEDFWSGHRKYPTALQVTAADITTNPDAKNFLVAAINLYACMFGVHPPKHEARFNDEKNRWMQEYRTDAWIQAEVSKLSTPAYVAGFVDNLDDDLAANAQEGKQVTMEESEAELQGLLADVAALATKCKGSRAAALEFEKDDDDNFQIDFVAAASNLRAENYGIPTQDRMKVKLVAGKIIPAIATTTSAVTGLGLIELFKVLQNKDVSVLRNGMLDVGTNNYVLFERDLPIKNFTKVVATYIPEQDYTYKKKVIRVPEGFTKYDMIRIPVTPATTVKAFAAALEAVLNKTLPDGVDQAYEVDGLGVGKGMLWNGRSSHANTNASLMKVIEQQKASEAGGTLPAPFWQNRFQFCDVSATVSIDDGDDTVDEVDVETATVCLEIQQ
Briefly: Leishmania donovani Ubiquitin Activating Enzyme (LdE1). The settings on record: 30 µM. It is filed as functional.

In assay [3] the target is AMP-activated protein kinase, AMPK (Homo sapiens) (UniProt P54646+O43741+P54619+Q9UGJ0+Q9Y478+Q13131+Q9UGI9). Briefly: AMP-dependent Kinase enzyme assay. An in vitro enzyme assay that detects ADP turnover that is directly proportional to AMPK activity. This uses naive AMPK that is activated during the assay with MK-8722. The assay is classed as functional. The settings on record: 30 µM.

In assay [4] the target is Sialic acid-binding Ig-like lectin 9 (Homo sapiens) (UniProt Q9Y336). Briefly: Hs-Siglec9 ALPHAscreen SOP 20170721. The conditions noted are these: 10 µM.
A further assay deals with Trypanosoma cruzi. Put plainly: Trypanosoma cruzi phosphomannomutase and mannose-1-phosphate guanylyltransferase assay. It is filed as functional. The conditions noted are these: 10 µM.
In assay [5] the target is T2, Arginase-2, mitochondrial (Homo sapiens) (UniProt P78540).
T2 sequence (whole entry): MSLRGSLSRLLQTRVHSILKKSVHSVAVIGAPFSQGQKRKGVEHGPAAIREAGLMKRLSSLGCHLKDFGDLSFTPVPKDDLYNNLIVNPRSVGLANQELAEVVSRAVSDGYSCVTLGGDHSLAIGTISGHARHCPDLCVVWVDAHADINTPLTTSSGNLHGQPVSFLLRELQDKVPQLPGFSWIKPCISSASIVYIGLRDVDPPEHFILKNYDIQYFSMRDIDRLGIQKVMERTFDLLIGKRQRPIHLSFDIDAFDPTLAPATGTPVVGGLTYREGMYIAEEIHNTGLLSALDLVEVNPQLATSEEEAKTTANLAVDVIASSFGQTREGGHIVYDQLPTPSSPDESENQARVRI
Put plainly: in vitro enzyme assay to detect the production of urea directly proportional to the activity of Arginase II. Also: in the data most compounds retested in dose-response had high values. It is filed as functional. The conditions noted are these: 33.3 µM.

The target of assay [6] is T3, Proteasome subunit beta (Trypanosoma cruzi) (UniProt O96673).
T3 sequence (whole entry): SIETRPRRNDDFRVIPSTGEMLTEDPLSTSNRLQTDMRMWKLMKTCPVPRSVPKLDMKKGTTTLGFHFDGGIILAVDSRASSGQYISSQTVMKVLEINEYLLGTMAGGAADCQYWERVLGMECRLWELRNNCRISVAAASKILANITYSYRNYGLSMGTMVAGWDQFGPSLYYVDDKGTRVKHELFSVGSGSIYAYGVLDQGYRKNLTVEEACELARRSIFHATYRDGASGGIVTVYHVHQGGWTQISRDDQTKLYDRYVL
Briefly: Trypanosoma cruzi proteasome chymotrypsin-like activity (TcProtChymo) assay. Also: in the data most compounds retested in dose-response had high values. It is filed as functional. The conditions noted are these: 9.37 µM.

The species named for another assay is Homo sapiens. Briefly: To identify inhibition of the IFN signalling (Jak-Stat) pathway via expression of an eGFP reporter gene under the control of an IFN-stimulated response element (ISRE) containing MxA promoter. The settings on record: 30 µM. It is filed as functional.
The target of assay [7] is T4, Tyrosyl-tRNA synthetase, putative (Trypanosoma cruzi (strain CL Brener)) (UniProt Q4DSP6).
T4 sequence (whole entry): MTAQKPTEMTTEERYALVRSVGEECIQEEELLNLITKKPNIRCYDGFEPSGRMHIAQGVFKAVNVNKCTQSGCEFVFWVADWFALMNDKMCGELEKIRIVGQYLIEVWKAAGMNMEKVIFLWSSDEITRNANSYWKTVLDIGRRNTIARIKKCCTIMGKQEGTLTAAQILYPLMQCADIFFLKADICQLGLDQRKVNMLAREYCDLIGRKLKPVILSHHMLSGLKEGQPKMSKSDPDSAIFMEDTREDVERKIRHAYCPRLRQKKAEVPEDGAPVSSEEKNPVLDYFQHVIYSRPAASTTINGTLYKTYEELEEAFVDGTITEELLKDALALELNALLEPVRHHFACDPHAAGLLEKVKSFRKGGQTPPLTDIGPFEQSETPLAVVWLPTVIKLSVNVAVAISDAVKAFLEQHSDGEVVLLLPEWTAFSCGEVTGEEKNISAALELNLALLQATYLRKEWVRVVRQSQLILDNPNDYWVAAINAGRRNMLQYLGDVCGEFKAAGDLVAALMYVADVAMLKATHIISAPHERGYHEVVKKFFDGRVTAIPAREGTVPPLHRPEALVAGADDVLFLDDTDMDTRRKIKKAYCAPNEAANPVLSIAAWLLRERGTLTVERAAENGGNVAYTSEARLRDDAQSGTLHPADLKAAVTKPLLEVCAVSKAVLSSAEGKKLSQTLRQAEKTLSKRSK
Put plainly: Trypanosoma cruzi tyrosyl tRNA synthetase (TcYRS) _High Tyrosine SOP. Also: in the data most compounds retested in dose-response had high values. The settings on record: 30 µM. The assay is classed as functional.

The target in assay [8] is T4, Tyrosyl-tRNA synthetase, putative (Trypanosoma cruzi (strain CL Brener)). Briefly: Trypanosoma cruzi tyrosyl tRNA synthetase (TcYRS) SOP. It is filed as functional. The settings on record: 30 µM.
The target of assay [9] is Chromo domain-containing protein 1 (Saccharomyces cerevisiae (strain ATCC 204508 / S288c) (Baker's yeast)) (UniProt P32657). Put plainly: ScCHD-1 Enzyme Inhibition Assay. Also: in the data most compounds retested in dose-response had high values. The assay is classed as functional. The conditions noted are these: 30 µM.
Chain of Chromo domain-containing protein 1 (Saccharomyces cerevisiae (strain ATCC 204508 / S288c) (Baker's yeast)) (P32657 whole entry, the tested form may be a part): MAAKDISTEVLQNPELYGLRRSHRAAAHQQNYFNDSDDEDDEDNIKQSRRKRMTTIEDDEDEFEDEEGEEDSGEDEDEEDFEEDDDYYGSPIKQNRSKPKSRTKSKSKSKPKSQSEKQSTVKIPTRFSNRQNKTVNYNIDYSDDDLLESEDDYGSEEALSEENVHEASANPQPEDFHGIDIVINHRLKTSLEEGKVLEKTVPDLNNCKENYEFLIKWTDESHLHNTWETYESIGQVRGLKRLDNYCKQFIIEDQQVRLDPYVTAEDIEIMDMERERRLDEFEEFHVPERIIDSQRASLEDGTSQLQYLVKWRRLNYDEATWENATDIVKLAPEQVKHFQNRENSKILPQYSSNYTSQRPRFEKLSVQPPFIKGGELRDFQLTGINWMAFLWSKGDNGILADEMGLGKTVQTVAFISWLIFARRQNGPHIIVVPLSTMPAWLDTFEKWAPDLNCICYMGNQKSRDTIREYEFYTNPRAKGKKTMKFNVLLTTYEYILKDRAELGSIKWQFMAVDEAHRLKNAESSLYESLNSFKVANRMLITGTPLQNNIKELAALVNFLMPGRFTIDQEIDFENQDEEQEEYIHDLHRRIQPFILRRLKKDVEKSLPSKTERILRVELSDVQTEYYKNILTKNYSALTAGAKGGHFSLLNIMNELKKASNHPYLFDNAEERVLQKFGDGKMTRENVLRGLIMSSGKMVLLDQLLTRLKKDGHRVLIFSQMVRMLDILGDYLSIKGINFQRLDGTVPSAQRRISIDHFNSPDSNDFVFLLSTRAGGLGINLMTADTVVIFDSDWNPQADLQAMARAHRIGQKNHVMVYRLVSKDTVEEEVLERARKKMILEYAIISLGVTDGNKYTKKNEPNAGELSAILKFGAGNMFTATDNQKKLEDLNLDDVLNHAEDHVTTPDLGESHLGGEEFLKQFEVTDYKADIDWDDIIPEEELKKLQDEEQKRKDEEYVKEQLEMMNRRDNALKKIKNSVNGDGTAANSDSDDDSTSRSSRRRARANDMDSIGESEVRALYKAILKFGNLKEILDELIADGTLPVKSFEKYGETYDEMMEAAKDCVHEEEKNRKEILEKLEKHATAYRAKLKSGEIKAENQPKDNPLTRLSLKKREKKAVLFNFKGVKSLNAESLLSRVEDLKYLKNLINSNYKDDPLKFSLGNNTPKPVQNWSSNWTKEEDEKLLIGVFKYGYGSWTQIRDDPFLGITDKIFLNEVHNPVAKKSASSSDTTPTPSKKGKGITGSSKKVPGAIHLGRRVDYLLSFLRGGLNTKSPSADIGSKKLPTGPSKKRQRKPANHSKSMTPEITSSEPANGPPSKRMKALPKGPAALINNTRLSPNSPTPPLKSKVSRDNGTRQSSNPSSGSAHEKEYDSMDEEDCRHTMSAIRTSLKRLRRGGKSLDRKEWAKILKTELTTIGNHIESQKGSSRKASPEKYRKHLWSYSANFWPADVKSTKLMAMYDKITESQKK

Chain of Sialic acid-binding Ig-like lectin 9 (Homo sapiens) (Q9Y336 whole entry): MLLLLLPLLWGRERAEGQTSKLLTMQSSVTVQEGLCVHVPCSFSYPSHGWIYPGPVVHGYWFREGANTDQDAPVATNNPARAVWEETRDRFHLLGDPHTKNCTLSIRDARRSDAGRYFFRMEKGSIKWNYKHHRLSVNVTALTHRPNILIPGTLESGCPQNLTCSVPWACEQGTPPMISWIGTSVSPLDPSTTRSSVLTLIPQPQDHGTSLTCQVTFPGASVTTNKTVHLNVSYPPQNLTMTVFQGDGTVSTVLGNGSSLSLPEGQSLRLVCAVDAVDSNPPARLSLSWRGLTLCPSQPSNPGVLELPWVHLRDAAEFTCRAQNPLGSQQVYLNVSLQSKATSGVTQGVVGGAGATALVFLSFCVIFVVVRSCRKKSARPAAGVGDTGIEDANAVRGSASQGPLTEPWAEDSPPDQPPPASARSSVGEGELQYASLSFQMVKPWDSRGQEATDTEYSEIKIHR
Chain of Protein translocase subunit SecA (Escherichia coli (strain K12)) (P10408 whole entry): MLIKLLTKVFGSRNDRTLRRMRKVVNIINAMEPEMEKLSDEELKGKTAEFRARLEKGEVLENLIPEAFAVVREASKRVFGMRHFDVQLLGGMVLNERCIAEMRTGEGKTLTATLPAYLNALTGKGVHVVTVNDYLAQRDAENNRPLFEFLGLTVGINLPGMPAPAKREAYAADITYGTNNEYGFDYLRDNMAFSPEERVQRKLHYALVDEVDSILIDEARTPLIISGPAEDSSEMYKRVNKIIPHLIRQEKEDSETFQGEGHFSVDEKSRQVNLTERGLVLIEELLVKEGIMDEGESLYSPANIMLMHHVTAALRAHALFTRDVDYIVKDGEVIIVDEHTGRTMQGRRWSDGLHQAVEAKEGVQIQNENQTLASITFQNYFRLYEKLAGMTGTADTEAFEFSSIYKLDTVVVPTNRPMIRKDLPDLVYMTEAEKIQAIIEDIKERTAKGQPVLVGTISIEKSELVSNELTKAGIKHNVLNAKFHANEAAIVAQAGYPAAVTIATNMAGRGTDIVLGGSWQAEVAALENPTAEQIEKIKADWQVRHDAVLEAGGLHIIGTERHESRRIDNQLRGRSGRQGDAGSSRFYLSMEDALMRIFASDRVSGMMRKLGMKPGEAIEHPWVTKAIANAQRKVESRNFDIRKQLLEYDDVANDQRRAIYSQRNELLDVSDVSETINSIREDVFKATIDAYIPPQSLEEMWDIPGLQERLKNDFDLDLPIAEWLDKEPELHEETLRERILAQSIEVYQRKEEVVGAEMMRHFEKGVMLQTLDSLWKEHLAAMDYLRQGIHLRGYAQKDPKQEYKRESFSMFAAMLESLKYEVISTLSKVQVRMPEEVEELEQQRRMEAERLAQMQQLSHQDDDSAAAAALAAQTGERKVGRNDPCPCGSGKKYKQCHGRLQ

Take `Cc1nc(NC2CCCC2)cc(C2CCN2C(=O)c2cccnc2)n1` (stereo not drawn): the Percent Effect in [1] was -4.83%; in assay [2], 23%; in assay [3], 7.33%; in [4], 1.33%; in the assay with Trypanosoma cruzi, 4.54%; in assay [5], -3.48%. For the same compound, the Percent Effect in [6] was 10.8%; in the assay listed under Homo sapiens it was 12.2%; in [7] it was 6.45%; in [8] it was 14.3%; in assay [9], -16%.
With `Cc1nn(C)c(C)c1C1CCCN1Cc1nc(-c2ccco2)oc1C` (stereo not drawn), the Percent Effect in [1] was -4.35%; in [2], 18.9%; in assay [3], -4.34%; in [4] it was -6.83%; in the assay on Trypanosoma cruzi it was -1.76%; in assay [5], 3.14%. Moreover, the Percent Effect in assay [6] was 11.3%; in the assay filed under Homo sapiens, 18.9%; in assay [7] it was 8.91%; in assay [8] it was 13.4%; in [9], -8.93%.
Regarding `Cc1cc(C)n(CCC(=O)N2CCC(c3nc(C(C)C)no3)CC2)n1`, the Percent Effect in assay [1] is -2.78%; in assay [2] it was 20.8%; in assay [3], 4.41%; in [4] it was 11.6%; with Trypanosoma cruzi it was 5.8%; in assay [5], -40%. Further, the Percent Effect in [6] is 16.5%; in the assay listed under Homo sapiens it was -3.55%; in assay [7] it was 6.45%; in assay [8], 18.5%; in [9], -7.45%.
Regarding `COc1cccc(S(=O)(=O)CCN2CCCN(C(C)=O)CC2)c1`, the Percent Effect in assay [1] was -0.358%; in assay [2] it was 5.33%; in assay [3] it was -1.44%; in [4] it was 13.1%; in the assay with Trypanosoma cruzi, 6.13%; in [5], 24%. Further, the Percent Effect in assay [6] was 1.22%; in the assay filed under Homo sapiens, 18.5%; in [7] it was 1.64%; in assay [8], 6.17%; in [9], -15.8%.
For `COc1ncccc1C(=O)NCC(C)Oc1cccnc1` (stereo not drawn), the Percent Effect in [1] is -3.65%; in assay [2], 5.41%; in assay [3], 1.52%; in assay [4], 2.58%; in the assay with Trypanosoma cruzi, 0.386%; in assay [5], 1.91%. Further, the Percent Effect was 4.83% in assay [6]; -3.73% in the assay filed under Homo sapiens; 6.88% in [7]; 12.2% in [8]; -3.26% in [9].
Take `CN(C)CCN(Cc1cccc(C(F)(F)F)c1)C(=O)c1cc[nH]n1`: the Percent Effect in [1] is 1.05%; in assay [2] it was -4.17%; in [3], -0.743%; in assay [4], -0.91%; in the assay with Trypanosoma cruzi, -4.57%; in assay [5], 2.65%. For the same compound, the Percent Effect in [6] is 5.61%; in the assay listed under Homo sapiens, 6.86%; in assay [7], -3.16%; in assay [8], -10.3%; in assay [9], -3.17%.
Consider `O=c1nc(SCc2cccnc2)c2c(n1CCO)CCC2`, for which the Percent Effect in [1] was -1.99%; in assay [2], 13.7%; in assay [3] it was -3.57%; in [4], 7.9%; in the assay with Trypanosoma cruzi, 0.588%; in assay [5], 5%. For the same compound, the Percent Effect was 15.8% in assay [6]; 16.7% in the assay listed under Homo sapiens; 6.45% in assay [7]; 15% in [8]; -7.2% in assay [9].
With `CCOc1cccc2c1OCC(C(=O)NS(=O)(=O)c1ccc(Cl)cc1)=C2`, the Percent Effect was -8.58% in assay [1]; -2.7% in [2]; 102% in [3]; 7.55% in assay [4]; -5% in the assay on Trypanosoma cruzi; -5.61% in [5]. The Percent Effect was -2.52% in [6]; 18.9% in the assay filed under Homo sapiens; -23.1% in assay [7]; -33.3% in assay [8]; -6.64% in assay [9].
